In the supplement of paper PMC13380429:

Tested on: Vero E6 infected with SARS-CoV-2
Test: inhibition of SARS-CoV-2 cytopathic effect; higher = more antiviral protection, active = above 15
Conditions: 48 h

Measured: inhibition of SARS-CoV-2 cytopathic effect

O=C(NC1(c2ccccc2)CC1)c1c(CN2CCC(N3CCCCC3)CC2)c(-c2cccc(C(F)(F)F)c2)nc2cc(Br)ccc12
inactive: 1 nM 1.74% | 8.33 nM 3.71% | 100 nM 1.73% | 833.33 nM -4.53% | 10000 nM -13.1%

CN1C(=O)CC[C@H]1c1cccnc1 [cotinine]
inactive: 1 nM -0.33% | 8.33 nM -1.5% | 100 nM -0.09% | 833.33 nM 0.39% | 10000 nM 0.17%

O=C(Cc1ccc(-c2ccc(OCCN3CCOCC3)cc2)cn1)NCc1ccccc1
inactive: 1 nM -1.67% | 8.33 nM 0.24% | 100 nM -3.29% | 833.33 nM -1.51% | 10000 nM -1.44%

O=C(NC(O)C(Cl)(Cl)Cl)NC(O)C(Cl)(Cl)Cl (stereo not given) [dicloralurea]
inactive: 1 nM -4.23% | 8.33 nM -2.71% | 100 nM -0.82% | 833.33 nM -3.4% | 10000 nM -4.69%

CCNCCS(=O)(=O)NC[C@@]1(c2ccccc2)SC(NC(=O)C(C)(C)C)=NN1C(=O)C(C)(C)C [litronesib]
inactive: 1 nM 2.17% | 8.33 nM 5.24% | 100 nM 2.46% | 833.33 nM 0.96% | 10000 nM 0.39%

OCc1ccccc1O [salicyl-alcohol]
inactive: 1 nM -0.86% | 8.33 nM -1.41% | 100 nM 0.06% | 833.33 nM 4.76% | 10000 nM 0.29%

C[C@@H](O)[C@H]1C(=O)N2C(C(=O)O)=C([C@H]3CCCO3)S[C@H]12 [faropenem]
inactive: 1 nM -0.32% | 8.33 nM -0.11% | 100 nM 1.66% | 833.33 nM 0.92% | 10000 nM 1.61%

COC(=O)C(c1ccccc1)C1CCCCN1 (stereo not given)
inactive: 1 nM -1.97% | 8.33 nM -1.71% | 100 nM -1.37% | 833.33 nM -1.52% | 10000 nM -0.37%

COC(=O)Nc1nc2cc(Sc3ccccc3)ccc2[nH]1 [fenbendazole]
inactive: 1 nM 0.07% | 8.33 nM -1.31% | 100 nM 0.21% | 833.33 nM 0.61% | 10000 nM -0.61%

N#Cc1ccc2[nH]cc(CCCCN3CCN(c4ccc5oc(C(N)=O)cc5c4)CC3)c2c1 [vilazodone]
inactive: 1 nM 0.76% | 8.33 nM 1.07% | 100 nM 0.51% | 833.33 nM 1.56% | 10000 nM -3.06%
